# Columns and labels:
# Assay in all cases: DAPPL (digital affinity profiling via proximity ligation, sequencing); 10 mM Tris-HCl pH 7.5, 50 mM NaCl, 1 mM DTT, 4% glycerol, room temperature, 30 min; GST-TFs on glutathione beads, 16-mer random dsDNA library, 0.1% formaldehyde crosslink after washing; high values mean tight binding
# FEV = biological target: T1, FEV (Homo sapiens, UniProt Q99581 1-238); details: protein: recombinant; tags: N-terminal GST; dsDNA, one strand shown
# T1 sequence: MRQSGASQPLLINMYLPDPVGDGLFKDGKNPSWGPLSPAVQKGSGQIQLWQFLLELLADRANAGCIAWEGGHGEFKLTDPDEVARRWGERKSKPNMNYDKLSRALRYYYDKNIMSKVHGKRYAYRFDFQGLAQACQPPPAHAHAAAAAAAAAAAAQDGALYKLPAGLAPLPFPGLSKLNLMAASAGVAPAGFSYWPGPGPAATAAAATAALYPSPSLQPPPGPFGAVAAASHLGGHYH
# How it was run: (§1)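 Binding signal is given per hexamer as its read frequency for a factor divided by its frequency in the tag-only sample. GST-fused human transcription factors were expressed in yeast, captured on glutathione beads, barcoded with DNA and pooled with that sample, then incubated with 200 nmole of a 16-mer random double-stranded DNA library in Tris/NaCl/DTT/glycerol buffer for 30 min at room temperature. The pools were then washed, crosslinked, proximity-ligated, amplified by PCR and sequenced on an Illumina NextSeq500.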
# ETV5 = ETV5 (Homo sapiens, UniProt P41161 1-510); details: protein: recombinant; tags: N-terminal GST; dsDNA, one strand shown
# How it was run: as §1
# HSF1 = HSF1 (Homo sapiens, UniProt Q00613 1-529); details: protein: recombinant; tags: N-terminal GST; chain copies: 3; dsDNA, one strand shown
# How it was run: as §1
# SPIC = biological target: T2, SPIC (Homo sapiens, UniProt Q8N5J4 1-248); details: protein: recombinant; tags: N-terminal GST; dsDNA, one strand shown
# T2 sequence: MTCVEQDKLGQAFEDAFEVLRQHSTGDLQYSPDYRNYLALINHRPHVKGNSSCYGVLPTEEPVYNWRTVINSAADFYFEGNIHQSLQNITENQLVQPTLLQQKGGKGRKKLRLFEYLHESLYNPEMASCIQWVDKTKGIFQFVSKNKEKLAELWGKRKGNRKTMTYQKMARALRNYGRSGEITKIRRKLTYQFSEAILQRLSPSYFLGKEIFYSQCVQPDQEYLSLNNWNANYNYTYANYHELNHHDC
# How it was run: as §1
# ELF4 = ELF4 (Homo sapiens, UniProt Q99607 1-663); details: protein: recombinant; tags: N-terminal GST; dsDNA, one strand shown
# How it was run: as §1
# ELK4 = biological target: T3, ELK4 (Homo sapiens, UniProt P28324-2 1-405); details: protein: recombinant; tags: N-terminal GST; dsDNA, one strand shown
# T3 sequence: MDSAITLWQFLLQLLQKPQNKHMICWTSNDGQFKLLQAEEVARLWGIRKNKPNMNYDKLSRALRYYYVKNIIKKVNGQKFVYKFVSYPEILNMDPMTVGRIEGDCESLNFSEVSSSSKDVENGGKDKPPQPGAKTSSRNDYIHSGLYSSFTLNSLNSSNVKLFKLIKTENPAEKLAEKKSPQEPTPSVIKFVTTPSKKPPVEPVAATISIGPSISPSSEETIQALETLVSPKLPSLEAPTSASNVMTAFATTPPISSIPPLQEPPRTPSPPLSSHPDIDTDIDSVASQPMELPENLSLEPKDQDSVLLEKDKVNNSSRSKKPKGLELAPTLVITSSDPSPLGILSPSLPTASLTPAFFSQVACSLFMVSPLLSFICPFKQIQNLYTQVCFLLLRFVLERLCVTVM
# How it was run: as §1
# ETV2 = biological target: T4, ETV2 (Homo sapiens, UniProt O00321 1-342); details: protein: recombinant; tags: N-terminal GST; dsDNA, one strand shown
# T4 sequence: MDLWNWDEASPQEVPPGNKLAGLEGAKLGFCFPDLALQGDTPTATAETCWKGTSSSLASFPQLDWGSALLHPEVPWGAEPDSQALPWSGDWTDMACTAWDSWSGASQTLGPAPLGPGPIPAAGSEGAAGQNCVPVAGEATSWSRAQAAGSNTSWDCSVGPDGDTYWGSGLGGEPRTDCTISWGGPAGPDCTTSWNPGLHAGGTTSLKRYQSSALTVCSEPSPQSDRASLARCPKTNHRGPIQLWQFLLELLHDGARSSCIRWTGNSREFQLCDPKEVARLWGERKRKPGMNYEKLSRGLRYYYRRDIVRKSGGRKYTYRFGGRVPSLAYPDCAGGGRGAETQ
# How it was run: as §1
# ELF3 = biological target: T5, ELF3 (Homo sapiens, UniProt P78545 1-371); details: protein: recombinant; tags: N-terminal GST; dsDNA, one strand shown
# T5 sequence: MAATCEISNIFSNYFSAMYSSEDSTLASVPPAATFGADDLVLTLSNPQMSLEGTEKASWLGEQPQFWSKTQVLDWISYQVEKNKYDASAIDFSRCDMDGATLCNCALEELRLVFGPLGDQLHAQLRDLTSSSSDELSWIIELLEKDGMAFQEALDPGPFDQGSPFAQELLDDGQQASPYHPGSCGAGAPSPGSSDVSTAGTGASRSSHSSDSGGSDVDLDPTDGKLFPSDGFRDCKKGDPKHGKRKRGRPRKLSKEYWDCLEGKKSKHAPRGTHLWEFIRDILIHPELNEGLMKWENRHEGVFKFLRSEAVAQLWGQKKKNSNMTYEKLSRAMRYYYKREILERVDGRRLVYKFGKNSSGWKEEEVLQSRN
# How it was run: as §1
# CRX = CRX (Homo sapiens, UniProt O43186 1-299); details: protein: recombinant; tags: N-terminal GST; dsDNA, one strand shown
# How it was run: as §1
# ETV1 = ETV1 (Homo sapiens, UniProt P50549 1-477); details: protein: recombinant; tags: N-terminal GST; dsDNA, one strand shown
# How it was run: as §1
# ERF = biological target: T6, ERF (Homo sapiens, UniProt P50548 1-548); details: protein: recombinant; tags: N-terminal GST; dsDNA, one strand shown
# T6 sequence: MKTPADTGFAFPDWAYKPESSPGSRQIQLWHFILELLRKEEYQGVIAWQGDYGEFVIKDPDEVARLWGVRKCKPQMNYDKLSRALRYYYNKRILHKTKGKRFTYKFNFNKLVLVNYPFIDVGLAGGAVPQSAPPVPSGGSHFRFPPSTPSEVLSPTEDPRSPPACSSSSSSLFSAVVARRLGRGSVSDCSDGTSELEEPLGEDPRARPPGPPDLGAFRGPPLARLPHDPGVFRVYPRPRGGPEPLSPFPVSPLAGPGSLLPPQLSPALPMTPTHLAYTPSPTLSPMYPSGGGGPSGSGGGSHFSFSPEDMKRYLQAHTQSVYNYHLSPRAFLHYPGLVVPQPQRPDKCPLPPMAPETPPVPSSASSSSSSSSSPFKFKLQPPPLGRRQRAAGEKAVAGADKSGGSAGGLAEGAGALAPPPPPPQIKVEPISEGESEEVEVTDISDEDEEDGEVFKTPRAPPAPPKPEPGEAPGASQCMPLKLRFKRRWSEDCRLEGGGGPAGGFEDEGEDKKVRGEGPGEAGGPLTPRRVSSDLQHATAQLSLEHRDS
# How it was run: as §1
# ETV3L = biological target: T7, ETV3L (Homo sapiens, UniProt Q6ZN32 1-361); details: protein: recombinant; tags: N-terminal GST; dsDNA, one strand shown
# T7 sequence: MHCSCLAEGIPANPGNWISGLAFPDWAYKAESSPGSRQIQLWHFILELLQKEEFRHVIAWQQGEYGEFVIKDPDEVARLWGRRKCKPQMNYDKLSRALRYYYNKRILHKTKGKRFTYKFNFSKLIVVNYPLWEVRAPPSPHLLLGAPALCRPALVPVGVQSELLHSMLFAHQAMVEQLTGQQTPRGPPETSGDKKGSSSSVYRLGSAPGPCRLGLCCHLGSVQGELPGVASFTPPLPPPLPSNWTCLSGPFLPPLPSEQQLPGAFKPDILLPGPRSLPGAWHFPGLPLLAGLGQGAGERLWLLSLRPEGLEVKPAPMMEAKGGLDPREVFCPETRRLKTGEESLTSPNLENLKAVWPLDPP
# How it was run: as §1
# ETS2 = biological target: T8, ETS2 (Homo sapiens, UniProt P15036 1-469); details: protein: recombinant; tags: N-terminal GST; dsDNA, one strand shown
# T8 sequence: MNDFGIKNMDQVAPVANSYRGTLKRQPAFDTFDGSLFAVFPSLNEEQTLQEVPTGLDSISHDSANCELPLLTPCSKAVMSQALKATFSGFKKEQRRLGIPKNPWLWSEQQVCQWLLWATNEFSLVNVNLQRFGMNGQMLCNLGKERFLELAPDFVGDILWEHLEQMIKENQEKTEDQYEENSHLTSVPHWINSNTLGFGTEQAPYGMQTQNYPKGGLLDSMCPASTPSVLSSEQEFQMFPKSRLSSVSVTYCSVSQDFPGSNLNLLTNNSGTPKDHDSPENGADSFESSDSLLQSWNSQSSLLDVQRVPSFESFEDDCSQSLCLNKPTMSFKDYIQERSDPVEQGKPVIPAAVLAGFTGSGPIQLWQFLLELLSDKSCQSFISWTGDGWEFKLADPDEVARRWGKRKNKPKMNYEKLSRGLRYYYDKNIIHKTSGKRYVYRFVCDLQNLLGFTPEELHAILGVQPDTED
# How it was run: as §1
# SPDEF = biological target: T9, SPDEF (Homo sapiens, UniProt O95238 1-335); details: protein: recombinant; tags: N-terminal GST; dsDNA, one strand shown
# T9 sequence: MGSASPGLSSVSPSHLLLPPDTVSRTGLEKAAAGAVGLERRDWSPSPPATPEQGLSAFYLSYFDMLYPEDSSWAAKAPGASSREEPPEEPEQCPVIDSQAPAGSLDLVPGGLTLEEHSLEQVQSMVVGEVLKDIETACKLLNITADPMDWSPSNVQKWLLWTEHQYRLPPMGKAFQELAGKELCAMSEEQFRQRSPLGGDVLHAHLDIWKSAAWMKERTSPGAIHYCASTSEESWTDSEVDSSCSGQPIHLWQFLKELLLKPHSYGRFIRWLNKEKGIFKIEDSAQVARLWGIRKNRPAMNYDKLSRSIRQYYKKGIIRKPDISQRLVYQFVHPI
# How it was run: as §1
# ETV7 = biological target: T10, ETV7 (Homo sapiens, UniProt Q9Y603 1-341); details: protein: recombinant; tags: N-terminal GST; dsDNA, one strand shown
# T10 sequence: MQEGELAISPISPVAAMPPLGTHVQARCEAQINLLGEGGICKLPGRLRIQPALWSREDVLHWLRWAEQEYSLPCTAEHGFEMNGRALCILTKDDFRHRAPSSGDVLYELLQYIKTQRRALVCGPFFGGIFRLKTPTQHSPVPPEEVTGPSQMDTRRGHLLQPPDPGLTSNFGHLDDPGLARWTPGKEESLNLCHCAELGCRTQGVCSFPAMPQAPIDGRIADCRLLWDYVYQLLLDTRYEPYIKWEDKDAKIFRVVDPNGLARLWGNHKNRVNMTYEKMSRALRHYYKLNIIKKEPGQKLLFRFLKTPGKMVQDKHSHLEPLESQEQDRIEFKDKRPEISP
# How it was run: as §1
# ELF5 = biological target: T11, ELF5 (Homo sapiens, UniProt Q9UKW6-2 1-255); details: protein: recombinant; tags: N-terminal GST; dsDNA, one strand shown
# T11 sequence: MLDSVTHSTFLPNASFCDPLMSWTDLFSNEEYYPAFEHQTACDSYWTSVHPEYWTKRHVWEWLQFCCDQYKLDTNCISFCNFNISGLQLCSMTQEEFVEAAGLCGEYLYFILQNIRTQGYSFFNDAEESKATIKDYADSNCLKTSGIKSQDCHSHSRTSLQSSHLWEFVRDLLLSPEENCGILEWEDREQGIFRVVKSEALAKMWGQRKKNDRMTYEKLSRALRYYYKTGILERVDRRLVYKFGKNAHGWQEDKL
# How it was run: as §1
# ETV3 = biological target: T12, ETV3 (Homo sapiens, UniProt P41162-2 1-143); details: protein: recombinant; tags: N-terminal GST; dsDNA, one strand shown
# T12 sequence: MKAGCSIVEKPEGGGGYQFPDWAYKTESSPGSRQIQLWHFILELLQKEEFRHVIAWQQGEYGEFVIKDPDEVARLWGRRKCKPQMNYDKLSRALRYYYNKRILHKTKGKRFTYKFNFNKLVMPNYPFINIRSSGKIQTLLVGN
# How it was run: as §1
# ETV6 = ETV6 (Homo sapiens, UniProt P41212 1-452); details: protein: recombinant; tags: N-terminal GST; dsDNA, one strand shown
# How it was run: as §1
# HSF1, sequence (Q00613 whole entry): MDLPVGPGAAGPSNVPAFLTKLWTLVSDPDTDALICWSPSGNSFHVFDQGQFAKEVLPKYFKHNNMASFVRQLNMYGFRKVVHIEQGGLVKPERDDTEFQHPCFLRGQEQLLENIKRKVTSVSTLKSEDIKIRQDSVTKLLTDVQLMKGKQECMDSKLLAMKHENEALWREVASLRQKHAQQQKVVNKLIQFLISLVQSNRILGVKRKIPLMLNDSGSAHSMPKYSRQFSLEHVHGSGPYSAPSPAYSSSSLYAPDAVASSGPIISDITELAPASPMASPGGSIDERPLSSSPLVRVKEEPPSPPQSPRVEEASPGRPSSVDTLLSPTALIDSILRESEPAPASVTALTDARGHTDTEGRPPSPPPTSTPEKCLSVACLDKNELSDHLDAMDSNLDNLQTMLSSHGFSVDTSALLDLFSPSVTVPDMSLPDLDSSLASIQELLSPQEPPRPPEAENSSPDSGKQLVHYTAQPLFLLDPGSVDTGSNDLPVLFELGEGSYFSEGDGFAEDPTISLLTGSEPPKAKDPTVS
# ELF4, sequence (Q99607 whole entry): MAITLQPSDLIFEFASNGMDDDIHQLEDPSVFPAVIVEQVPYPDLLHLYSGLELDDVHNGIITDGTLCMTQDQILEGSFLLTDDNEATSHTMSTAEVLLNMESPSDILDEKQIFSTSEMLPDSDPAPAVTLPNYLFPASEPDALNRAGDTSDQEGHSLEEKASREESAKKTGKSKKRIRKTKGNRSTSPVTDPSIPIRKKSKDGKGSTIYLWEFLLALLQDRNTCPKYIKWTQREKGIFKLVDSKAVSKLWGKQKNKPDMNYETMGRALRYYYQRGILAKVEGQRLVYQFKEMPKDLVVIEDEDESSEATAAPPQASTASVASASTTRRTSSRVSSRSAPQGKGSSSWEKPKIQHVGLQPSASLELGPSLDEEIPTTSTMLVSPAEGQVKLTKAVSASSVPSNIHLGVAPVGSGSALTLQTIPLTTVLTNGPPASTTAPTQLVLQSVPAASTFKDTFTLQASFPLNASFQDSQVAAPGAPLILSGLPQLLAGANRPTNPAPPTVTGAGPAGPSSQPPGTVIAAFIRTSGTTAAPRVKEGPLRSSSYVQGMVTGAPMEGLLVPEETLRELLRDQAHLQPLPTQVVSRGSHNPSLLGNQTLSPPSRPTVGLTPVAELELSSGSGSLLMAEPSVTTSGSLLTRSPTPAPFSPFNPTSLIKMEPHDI
# CRX, sequence (O43186 whole entry): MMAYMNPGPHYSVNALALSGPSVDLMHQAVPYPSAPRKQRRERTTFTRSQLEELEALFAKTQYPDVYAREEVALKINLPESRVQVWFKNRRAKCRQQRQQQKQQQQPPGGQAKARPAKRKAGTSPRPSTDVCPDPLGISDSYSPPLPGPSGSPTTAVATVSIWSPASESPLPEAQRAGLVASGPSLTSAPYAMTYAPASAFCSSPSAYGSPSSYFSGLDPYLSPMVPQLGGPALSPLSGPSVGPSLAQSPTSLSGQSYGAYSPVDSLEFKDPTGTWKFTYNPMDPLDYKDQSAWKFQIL
# ETV6, sequence (P41212 whole entry): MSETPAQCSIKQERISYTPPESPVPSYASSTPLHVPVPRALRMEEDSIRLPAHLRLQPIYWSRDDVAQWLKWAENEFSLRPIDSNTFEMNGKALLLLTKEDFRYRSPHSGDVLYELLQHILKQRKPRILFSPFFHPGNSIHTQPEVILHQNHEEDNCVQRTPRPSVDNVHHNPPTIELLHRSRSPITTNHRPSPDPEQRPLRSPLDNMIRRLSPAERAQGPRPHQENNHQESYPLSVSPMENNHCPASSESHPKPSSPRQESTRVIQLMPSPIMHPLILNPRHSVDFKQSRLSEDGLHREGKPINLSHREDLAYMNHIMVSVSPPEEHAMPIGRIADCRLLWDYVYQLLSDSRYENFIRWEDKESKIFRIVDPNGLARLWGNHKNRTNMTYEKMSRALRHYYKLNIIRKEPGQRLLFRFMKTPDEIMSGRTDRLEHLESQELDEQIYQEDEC
# ETV1, sequence (P50549 whole entry): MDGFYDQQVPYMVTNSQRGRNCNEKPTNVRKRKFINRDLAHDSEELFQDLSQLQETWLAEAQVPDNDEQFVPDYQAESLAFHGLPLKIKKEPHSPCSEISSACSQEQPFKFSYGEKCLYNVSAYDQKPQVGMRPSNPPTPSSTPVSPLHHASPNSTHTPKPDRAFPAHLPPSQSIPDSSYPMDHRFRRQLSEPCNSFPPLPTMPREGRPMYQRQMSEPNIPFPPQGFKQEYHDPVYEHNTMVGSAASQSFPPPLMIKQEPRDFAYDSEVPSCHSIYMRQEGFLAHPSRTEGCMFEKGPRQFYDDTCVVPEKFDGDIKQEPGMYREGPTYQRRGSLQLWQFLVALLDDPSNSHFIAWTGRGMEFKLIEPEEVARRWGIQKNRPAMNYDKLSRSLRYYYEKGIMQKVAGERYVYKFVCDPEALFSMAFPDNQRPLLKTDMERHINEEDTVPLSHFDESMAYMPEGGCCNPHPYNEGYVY
# ETV5, sequence (P41161 whole entry): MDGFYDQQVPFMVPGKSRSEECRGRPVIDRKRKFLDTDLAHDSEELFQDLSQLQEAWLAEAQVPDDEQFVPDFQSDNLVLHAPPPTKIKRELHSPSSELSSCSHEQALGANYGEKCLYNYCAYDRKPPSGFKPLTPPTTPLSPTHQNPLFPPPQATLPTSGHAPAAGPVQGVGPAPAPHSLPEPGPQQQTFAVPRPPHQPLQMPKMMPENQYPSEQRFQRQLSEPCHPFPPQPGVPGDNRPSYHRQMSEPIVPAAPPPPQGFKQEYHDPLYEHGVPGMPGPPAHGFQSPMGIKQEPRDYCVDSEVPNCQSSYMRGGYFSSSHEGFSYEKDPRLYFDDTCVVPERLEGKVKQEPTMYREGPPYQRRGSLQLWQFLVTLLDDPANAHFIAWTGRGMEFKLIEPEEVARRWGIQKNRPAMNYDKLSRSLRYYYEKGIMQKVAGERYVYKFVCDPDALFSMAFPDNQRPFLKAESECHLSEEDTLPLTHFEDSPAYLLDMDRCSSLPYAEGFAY
sequence,measurement,setting,value
CCTTAT,binding signal,FEV,"1.4 fold enrichment (6-mer frequency, TF over GST control)"
same,binding signal,ETV5,"1.41 fold enrichment (6-mer frequency, TF over GST control)"
same,binding signal,HSF1,"1.35 fold enrichment (6-mer frequency, TF over GST control)"
same,binding signal,SPIC,"1.33 fold enrichment (6-mer frequency, TF over GST control)"
same,binding signal,ELF4,"1.47 fold enrichment (6-mer frequency, TF over GST control)"
same,binding signal,ELK4,"1.45 fold enrichment (6-mer frequency, TF over GST control)"
same,binding signal,ETV2,"1.39 fold enrichment (6-mer frequency, TF over GST control)"
same,binding signal,ELF3,"1.37 fold enrichment (6-mer frequency, TF over GST control)"
same,binding signal,CRX,"1.77 fold enrichment (6-mer frequency, TF over GST control)"
same,binding signal,ETV1,"1.62 fold enrichment (6-mer frequency, TF over GST control)"
same,binding signal,ERF,"1.41 fold enrichment (6-mer frequency, TF over GST control)"
same,binding signal,ETV3L,"1.46 fold enrichment (6-mer frequency, TF over GST control)"
same,binding signal,ETS2,"1.41 fold enrichment (6-mer frequency, TF over GST control)"
same,binding signal,SPDEF,"1.71 fold enrichment (6-mer frequency, TF over GST control)"
same,binding signal,ETV7,"1.49 fold enrichment (6-mer frequency, TF over GST control)"
same,binding signal,ELF5,"1.73 fold enrichment (6-mer frequency, TF over GST control)"
same,binding signal,ETV3,"1.39 fold enrichment (6-mer frequency, TF over GST control)"
same,binding signal,ETV6,"1.42 fold enrichment (6-mer frequency, TF over GST control)"

# — paper PMC7862700, “An all-to-all approach to the identification of sequence-specific readers for epigenetic DNA modifications on cytosine”
